From PubChem BioAssay (NCI)
About 83,000 compounds went through this panel and 20% of them were active in at least one assay; those are over-represented in the sample as a whole.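 The test compound was applied at a single concentration to cells in 96-well plates for 48 hours, and percent growth was recorded.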 The source made the active and inactive calls.

The compounds below were run on SR leukemia (assay: NCI-60 one-dose screen, 48 h (100 = growth as untreated, 0 = no growth, -100 = all killed)). Conditions: 10 µM unless noted.
Description: Growth inhibition of the SR human tumor cell line is measured as a screen for anti-cancer activity. Cells are grown in 96 well plates and exposed to the test compound for 48 hours. Compounds are tested at a single concentration, which is 10^-5 M for most compounds. The reported endpoint is percent growth (GI% or GIPRCNT), where numbers from 0 - 100% represent growth inhibition, and numbers from -100% - 0 represent cell death. For example, a value of 40 represents 60% growth inhibition. A value of 0 means no net growth occurred over the course of the experiment. A value of -40 indicates 40% of cells at the beginning of the experiment died by the end of the experiment. A value of -100 means all cells are dead at the end of the experiment.
NCI-60 Human Tumor Cell Lines Screen was performed using the standard one-dose NCI protocol, which is described in more detail at https://dtp.cancer.gov/discovery_development/nci-60/default.htm.
Compounds with GIPRCNT values below 10 were considered active. Activity score was based on GIPRCNT using the following formula: […]
Score is 0 for GIPRCNT values of 100 or above, 50 for GIPRCNT values of 0, and 100 for GIPRCNT values of -100.

SMILES	growth
COc1cc(C(=O)C[n+]2ccccc2)ccc1OC(C)=O	109% (inactive)
C#CCn1c(-c2cc(OC)c(OC)cc2Br)nc(-c2ccccc2)c1-c1ccccc1	16.4% (inactive)
O=C1C(Cl)=C(Nc2ccccc2)C(=O)C(Cl)=C1Nc1ccccc1	111% (inactive)
COc1ccc(C2=NN(C(=O)COc3ccc(Cl)cc3)C(O)(c3cc(F)c(Cl)cc3Cl)C2)cc1OC (stereo not given)	-35.1% (active)
CCn1cc(/C=C2\Oc3cc(OCC#N)ccc3C2=O)c2cc(OC)ccc21	19.2% (inactive)
COc1ccc(-c2nn(-c3ccc(NC(=O)c4cc(Cl)cc(Cl)c4)cc3)cc2-c2ccncc2)cc1Cl	50.7% (inactive)
O=C(NCCNc1nccc(-c2c(-c3cccc(O)c3)nc3sccn23)n1)c1cccc(C(F)(F)F)c1	97% (inactive)
COc1ccc(-c2coc3c(CO)c(O)ccc3c2=O)cc1	25.5% (inactive)
COc1ccc(/C=C/C(=O)c2ccc(Oc3ncnc4ccccc34)cc2)cc1OC	16.7% (inactive)
O=C(O)c1cccc2oc(-c3ccccc3O)nc12	47.6% (inactive)
CC1=C2C(=C[C@@](C)(CO)[C@@H]2OC(=O)N(C)CCN(C)C(=O)OC(C)(C)C)C(=O)[C@](C)(O)C12CC2	50.6% (inactive)
CC(C)(C)NCC(O)COc1c(Br)c(Br)c(Br)c2c1OC(C)(C)C2 (stereo not given)	-61.6% (active)
CC(C)(C)OC(=O)N1CC(Cn2cc(C(F)(F)F)c3c(Cl)ncnc32)C1	-60.9% (active)
Cc1cccc(NCS(=O)(=O)O)c1	107% (inactive)
O=C(Nc1ccc(-n2ccc3c(NC(=O)c4ccccc4)ncnc32)cc1)c1ccc(Cl)c(C(F)(F)F)c1	-19.6% (active)
Nc1nc(-c2cc3c(cc2Cl)NC(=O)/C3=C/c2ccc(Cl)cc2)cs1	13.8% (inactive)
CC(C)(C)C(=O)Nc1nc2c(s1)CCc1ccn(S(=O)(=O)c3ccccc3)c1-2	83.1% (inactive)
COc1ccc2c(c1)OC(N(C(C)=O)C(C)=O)=C(C#N)C2c1ccc(F)cc1 (stereo not given)	12.4% (inactive)
O=C1c2ccccc2OC=C(c2ccccc2)N1CCCCNc1ccc(F)cc1	81% (inactive)
Cn1c2ccccc2c2ssc(=S)c21	103% (inactive)

SMILES	growth
OC(COc1ccccc1Cl)CN1CCN(c2ccc(Cl)cc2)CC1 (stereo not given)	92.3% (inactive)
C=C1C(=O)O[C@H]2[C@H]1CC/C(C(=O)Nc1ccc(OC)c(C(N)=O)c1O)=C\CC[C@@]1(C)O[C@@H]21	22.3% (inactive)
C[C@@H]1CC2C3C[C@H](F)C4=CC(=O)C=C[C@]4(C)[C@@]3(F)[C@@H](O)C[C@]2(C)[C@@]1(O)C(=O)CO (stereo not given in full)	99% (inactive)
CCCCCCCCCCCCCCCCCCNCc1ccc(Cl)cc1	-30.1% (active)
c1ccc([Se]CCCN2CCN(CCC[Se]c3ccccc3)CC2)cc1	126% (inactive)
C=C1C(=O)O[C@H]2[C@H]1CC/C(COC(=O)c1cc(OC)c(OC)c(OC)c1)=C\CC[C@@]1(C)O[C@@H]21	-13.2% (active)
O=C(COc1ccc(Cl)cc1)N1CCN(Cc2ccc3c(c2)OCO3)CC1	97.8% (inactive)
CCNc1ncnc2n[nH]nc12	94% (inactive)
Cc1ccc(NC(=O)CN2CCOCC2)cc1Cl	82.3% (inactive)
COc1ccc(C2=NN(C(=O)COc3ccc(Cl)cc3)C(O)(c3cc(F)c(Cl)cc3Cl)C2)cc1 (stereo not given)	17% (inactive)
COc1ccccc1S(=O)(=O)Nc1ccc2c3c(cc(-c4ccoc4)nc13)C(=O)N2C	59.2% (inactive)
COc1ccc(-c2nn(-c3cccc(Cl)c3)cc2-c2cc(-c3ccc(Br)cc3)[nH]c(=O)c2C#N)cc1	35.6% (inactive)
Nc1nc(Nc2ccc(OCc3cccc(F)c3)cc2)c2c(n1)[nH]c1ccc(O)cc12	-48.3% (active)
CCCC(=O)Oc1ccc(/C(=C(\C)c2ccc(Cl)cc2)c2ccc(OCCN(CC)CC)cc2)cc1	-36.3% (active)
CCCCOc1c(N)cc(Cl)cc1C(=O)OCCN(CC)CC	79.5% (inactive)
O=C(N/N=C1\SCC(=O)N1c1ccccc1)c1cc(-c2cc3ccccc3o2)nn1-c1ccccc1	107% (inactive)
COc1ccc(-c2nnc(SCC(=O)Nc3ccc(C(=O)/C=C/c4ccccc4)cc3)o2)cc1OC	88.1% (inactive)
CCN(CC)c1ccc(C2CC(c3cc(OC)c(OC)c(OC)c3)=NN2)cc1 (stereo not given)	-10.8% (active)
CN1CCN(CC(=O)N(C)c2ccc(N=C(c3ccccc3)c3c(O)[nH]c4ccc(C#N)cc34)cc2)CC1	0.738% (active)
COc1ccc(-c2nnc(SCC(=O)Nc3ccc(C(=O)/C=C/c4ccc(OC)c(OC)c4)cc3)o2)cc1	60.1% (inactive)
